Inconclusive results are not listed. A number with no mark means an inactive call. Calls of active or inactive are those of the source. The call rests on the fitted dose curve; in most records, active means well fitted curve in the direction sought with a large enough effect; inconclusive means small, poorly fitted or top-dose-only effect, or another doubt; inactive means no such curve, though single readings can be large; an effect the other way counts as inactive or inconclusive.
Legend:
C33A = experiment: Primary qHTS to identify gynecologic anti-cancer compounds using libraries of approved drugs and bioactive compounds (AID 1345084); details: Gynecologic cancer cell panel viability, ATPlite luminescence, 48 h; series mostly up to 57.5 µM; further: nearly all actives have a fitted effect of over 55% in size
Summary of the method: (§1)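 Luminescence from the ATPlite ATP-monitoring reagent indicates viable cell number; lower signal means cytotoxicity. Cells received compound 16 h after seeding and were exposed for 48 h across five concentrations.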

Es-2 = experiment: as above; details: Gynecologic cancer cell panel viability, ATPlite luminescence, 48 h; series mostly up to 57.5 µM
Summary of the method: as §1

HeLa = experiment: as above; details: Gynecologic cancer cell panel viability, ATPlite luminescence, 48 h; series mostly up to 57.5 µM
Summary of the method: as §1

JEG-3 = experiment: as above; details: Gynecologic cancer cell panel viability, ATPlite luminescence, 48 h; series mostly up to 57.5 µM
Summary of the method: as §1

OV90 = experiment: as above; details: Gynecologic cancer cell panel viability, ATPlite luminescence, 48 h; series mostly up to 57.5 µM
Summary of the method: as §1

PA-1 = experiment: as above; details: Gynecologic cancer cell panel viability, ATPlite luminescence, 48 h; series mostly up to 57.5 µM
Summary of the method: as §1

Tov-21-G = experiment: as above; details: Gynecologic cancer cell panel viability, ATPlite luminescence, 48 h; series mostly up to 57.5 µM
Summary of the method: as §1

Tov112D = experiment: as above; details: Gynecologic cancer cell panel viability, ATPlite luminescence, 48 h; series mostly up to 57.5 µM
Summary of the method: as §1

CASKI = experiment: as above; details: Gynecologic cancer cell panel viability, ATPlite luminescence, 48 h; series mostly up to 57.5 µM
Summary of the method: as §1

Hek293T = experiment: as above; details: Gynecologic cancer cell panel viability, ATPlite luminescence, 48 h, control line for the selectivity index; series mostly up to 57.5 µM
Summary of the method: as §1

SKOV3 = experiment: as above; details: Gynecologic cancer cell panel viability, ATPlite luminescence, 48 h; series mostly up to 57.5 µM
Summary of the method: as §1

[1] = qHTS assay to identify inhibitors of the type 1 interferon - major histocompatibility complex class I in skeletal muscle: Counter screen cell viability and HiBit confirmation (AID 1347412); details: iHSKM muscle cells + IFN-b, HiBiT or CellTiter-Glo, 24 h; further: nearly all actives have a fitted effect of over 60% in size
Summary of the method: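 CRISPR HLA-B*08:01-HiBit immortalized human myoblasts (C25cl48) stimulated with 4 ng/ml IFN-beta and compounds (12-point 1:3, top 46 uM final) for 24 h at 37 C. Duplicate plates read by HiBit lytic luminescence or CellTiter Glo ATP.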
On the % scale 0 is the no-effect control and ±100 the full control effect; potency means the concentration at half of the fitted maximal effect.

Row | SMILES | Potency (C33A) | Potency (Es-2) | Potency (HeLa) | Potency (JEG-3) | Potency (OV90) | Potency (PA-1) | Potency (Tov-21-G) | Potency (Tov112D) | Potency (CASKI) | Potency (Hek293T) | Potency (SKOV3) | Potency ([1]; HiBiT) | Potency ([1]; Viability) | activity change, negative = inhibition ([1]; Viability, at 45.9 µM (top of the series)) [%]
1 | CN(C)c1ccc2c(c1)OC(N)=C(C#N)C2c1cccc(C(F)(F)F)c1 (stereo not drawn) | 0.631 µM (active) | 1 µM (active) | 0.501 µM (active) | 0.282 µM (active) | 1.41 µM (active) | 0.178 µM (active) | 0.251 µM (active) | 0.316 µM (active) | – | – | – | – | – | –
2 | CCCCNc1ncc2c(-c3ccc(F)cc3)nn(CC3CCC(N)CC3)c2n1 (stereo not drawn) | 11.2 µM (active) | – | 10 µM (active) | – | – | – | 7.94 µM (active) | – | 10 µM (active) | – | – | – | – | –
3 | NC[C@@](O)(c1ccc(Cl)cc1)c1ccc(-c2cn[nH]c2)cc1 | 22.4 µM (active) | – | 25.1 µM (active) | – | – | 15.8 µM (active) | 10 µM (active) | 25.1 µM (active) | 28.2 µM (active) | 28.2 µM (active) | 20 µM (active) | 6.25 µM (active) | 8.83 µM (active) | –
4 | O=C1NC(=O)C(c2cn3c4c(cccc24)CCC3)C1c1c[nH]c2ccccc12 (stereo not drawn) | 20 µM (active) | 10 µM (active) | 3.16 µM (active) | – | – | 3.16 µM (active) | – | 5.01 µM (active) | inactive | – | – | – | – | –
5 | O=C1C=CC2OC(c3ccccc3)C(O)C2O1 (stereo not drawn) | inactive | – | inactive | – | inactive | – | – | inactive | inactive | – | inactive | – | – | –
6 | Cc1cnc(NC(=O)Nc2cc(Br)c(C)cc2OCC2CNCCO2)cn1 (stereo not drawn) | inactive | – | – | inactive | – | inactive | – | inactive | inactive | 8.91 µM (active) | 10 µM (active) | – | – | –
7 | O=C(/C=C/c1cccc(S(=O)(=O)Nc2ccccc2)c1)NO | 11.2 µM (active) | 5.01 µM (active) | 4.47 µM (active) | 4.47 µM (active) | 3.98 µM (active) | 1.26 µM (active) | – | 3.98 µM (active) | 8.91 µM (active) | – | 11.2 µM (active) | 3.13 µM (active) | – | -9.07
8 | C=C(C)C(=O)OC1C(OC(C)=O)/C(C=O)=C\CC/C(CO)=C/C2OC(=O)C(=C)C21 (stereo not drawn) | inactive | – | inactive | inactive | inactive | inactive | – | inactive | inactive | – | inactive | – | – | –
9 | CC(Oc1cc(-n2cnc3ccc(CN4CCN(C)CC4)cc32)sc1C(N)=O)c1ccccc1C(F)(F)F (stereo not drawn) | 8.91 µM (active) | 7.94 µM (active) | 3.55 µM (active) | 5.62 µM (active) | inactive | 11.2 µM (active) | – | – | – | – | – | – | – | –
10 | O=[N+]([O-])c1cccc2[nH]c(CNc3nc(N4CCOCC4)nc4c3ncn4-c3ccsc3)nc12 | 0.178 µM (active) | – | 0.891 µM (active) | – | – | 0.891 µM (active) | – | 0.447 µM (active) | 0.891 µM (active) | 0.316 µM (active) | 0.794 µM (active) | – | – | –
11 | CC1CCC2C(C(=O)O)=COC(O[C@@H]3O[C@H](CO)[C@@H](O)[C@H](O)[C@H]3O)C12 (stereo partly drawn) | inactive | inactive | – | – | inactive | inactive | inactive | inactive | inactive | inactive | – | – | – | –
12 | CC(C)(C)c1ccc(S(=O)(=O)NCc2ccc(C(=O)Nc3cccnc3)cc2)cc1 | 7.94 µM (active) | 3.55 µM (active) | 1.78 µM (active) | 2.24 µM (active) | 3.98 µM (active) | 1.12 µM (active) | 1.78 µM (active) | – | – | – | 7.08 µM (active) | – | – | –
13 | C=CC(=O)N1CCN(C(=O)CNc2cc(I)c(Cl)cc2O)CC1 | inactive | inactive | inactive | inactive | inactive | inactive | inactive | inactive | – | inactive | inactive | – | – | –
14 | N#Cc1c(Oc2ccc(F)c(NC(=O)Cc3cccc(C(F)(F)F)c3)c2)ccc2nc(NC(=O)C3CC3)sc12 | inactive | 5.62 µM (active) | 10 µM (active) | – | 1.58 µM (active) | 8.91 µM (active) | 7.94 µM (active) | – | – | – | – | – | – | –
15 | COc1ccc(CCC(=O)c2c(O)cc(O)cc2O[C@@H]2O[C@H](CO)[C@@H](O)[C@H](O)[C@H]2O)cc1 | inactive | – | inactive | inactive | inactive | inactive | inactive | inactive | inactive | – | – | – | – | –
16 | N#Cc1cc(F)cc(-c2nc(-c3ccccn3)no2)c1 | inactive | – | – | – | – | – | – | inactive | inactive | inactive | – | – | – | –
17 | Cc1cc(N(C)C)ccc1-c1nc2ccc(-c3nc4ccc(N5CCN(C)CC5)cc4[nH]3)cc2[nH]1 | inactive | inactive | inactive | inactive | inactive | – | inactive | inactive | – | inactive | – | – | – | –
18 | CCN1CCN(Cc2ccc(NC(=O)c3ccc(C)c(/C=C/c4cnc5[nH]ccc5c4OC)c3)cc2C(F)(F)F)CC1 | 14.1 µM (active) | 10 µM (active) | 15.8 µM (active) | inactive | 17.8 µM (active) | 5.62 µM (active) | 2.51 µM (active) | – | 12.6 µM (active) | – | 8.91 µM (active) | 6.25 µM (active) | 14 µM (active) | –
19 | CN(c1ccccc1CNc1nc(Nc2ccc3c(c2)CC(=O)N3)ncc1C(F)(F)F)S(C)(=O)=O | 6.31 µM (active) | 20 µM (active) | 15.8 µM (active) | – | 8.91 µM (active) | 15.8 µM (active) | inactive | 25.1 µM (active) | – | – | – | – | – | –

Source: PubChem BioAssay (NCATS)
